Data on 19 molecules can be found in PubChem BioAssay (NCATS).

Each structure is given as a SMILES string. Results filed as inconclusive are left out. Where a call stands in place of a potency, no number is given. Calls of active or inactive are those of the source. Calls come from the whole dose curve; as a rule, active = well fitted inhibition curve with a large enough effect; inconclusive = small, poorly fitted or top-dose-only effect; inactive = no such curve, though single readings can be large or run the other way.
Note: nearly all actives have a fitted effect of over 60% in size.
Potency is the fitted concentration of half-maximal effect.

The target in one assay is Cytochrome P450 2D6 (Homo sapiens) (UniProt P10635). The experiment in a line: qHTS Assay for Inhibitors and Substrates of Cytochrome P450 2D6 (AID 891). The conditions noted are these: recombinant CYP2D6, luciferin-ME EGE luminescence; series mostly up to 11.4 µM. The essentials: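 Luminescent read-out of luciferin formed by 5 nM human CYP2D6 demethylating 30 uM Luciferin-ME EGE (Km level) over 60 min at room temperature after NADPH regeneration addition. Data normalized to full inhibition by 1.43 uM quinidine.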
Chain of Cytochrome P450 2D6 (Homo sapiens) (P10635 whole entry, looked up): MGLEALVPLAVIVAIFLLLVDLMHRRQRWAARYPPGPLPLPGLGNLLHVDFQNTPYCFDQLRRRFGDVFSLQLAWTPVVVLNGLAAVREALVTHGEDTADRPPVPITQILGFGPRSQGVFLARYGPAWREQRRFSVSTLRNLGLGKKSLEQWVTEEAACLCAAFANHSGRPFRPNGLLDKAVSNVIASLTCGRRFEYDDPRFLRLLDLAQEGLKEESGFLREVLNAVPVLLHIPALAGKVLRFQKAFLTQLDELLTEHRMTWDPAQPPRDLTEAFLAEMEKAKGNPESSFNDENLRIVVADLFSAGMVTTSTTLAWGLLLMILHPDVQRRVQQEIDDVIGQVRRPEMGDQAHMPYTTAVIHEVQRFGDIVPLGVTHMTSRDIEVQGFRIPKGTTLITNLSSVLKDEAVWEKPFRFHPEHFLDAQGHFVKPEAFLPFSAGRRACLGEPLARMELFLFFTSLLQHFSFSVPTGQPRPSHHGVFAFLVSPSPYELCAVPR
For orientation: Quantitative high-throughput screening tests each substance at several concentrations.
As to `COC(=O)C/C=C\[C@@H](C)[C@@H](/C=N\OC[C@@H](O)[C@H]1O[C@H]2OC(C)(C)O[C@H]2[C@@H]1O)OC`, the Potency entry was “inactive”.
On the same count and under the same terms, the result for `CCC[C@@H]1C[C@@]1(CCC)C(NC(=O)OCc1ccccc1)c1ccc(-c2ccccc2)cc1` (some centres not stated) reads 7940 nM (active); that for `CC(=O)OC[C@@H]1O[C@H](C/C=N\O[C@@H](C)CN2CCCc3nc(C)c(C)cc32)C=C[C@@H]1OC(C)=O`, 3160 nM (active).
The same measure, in the same setting: the result for `CC(=O)OCC1OC(C#Cc2ccc(Br)cc2)C=CC1OC(C)=O` (configuration not stated) reads “inactive”; that for `CC(C)=NO[C@@H](C)CN1CCCCc2nc(C)c(C)cc21`, 2510 nM (active).
As for `O=C(NCCC[N+]1=CC=N[C@H]1c1ccccc1)N1CCCc2nc(-c3ccc(Br)cc3)ccc21`, the Potency is 79.4 nM (active).
Same read-out and setting: the result for `CC1CCC2C(=O)N3C(CCC(C)C3c3ccccc3Br)C(=O)N2C1c1ccc(C#CCN(C)C)cc1` (configuration not stated) reads “inactive”; that for `C[C@@H](c1ccccc1)N1C(=O)[C@H]2[C@H]3[C@H](O)[C@H](O)C/C(=N/OCc4ccccc4)[C@@H]3CC[C@@H]2C1=O`, “inactive”.
On the same count and under the same terms, the result for `CC(=O)OC[C@H]1O[C@@H](O/N=C(\C)CCN2CCCCc3nc(C)c(C)cc32)[C@H](OC(C)=O)[C@@H](OC(C)=O)[C@H]1OC(C)=O` reads 3980 nM (active); that for `COc1ccc(OC2C(O)COC2/C=C/c2ccccc2)cc1` (configuration not stated), “inactive”; that for `CC1CCC2C(=O)N3C(CCC(C)[C@H]3c3ccccc3Br)C(=O)N2C1c1ccccc1Br` (some centres not stated), 3160 nM (active).
On the same count and under the same terms, the result for `CO[C@@H]1COC(=O)[C@@H](C)NC(=O)C/C=C\[C@@H](C)[C@H](NS(=O)(=O)c2ccc(C)cc2)COC(=O)[C@H](C)NC(=O)C/C=C\[C@H]1C` reads “inactive”; that for `C[C@@H]1/C=C\CC(=O)OC[C@H]2O[C@@H](C=C[C@@H]2O)[C@H](C)/C=C\CC(=O)OC1`, “inactive”; that for `COc1ccc(OC2C=CC(C#Cc3ccc(C(C)(C)C)cc3)OC2CO)cc1` (configuration not stated), “inactive”.
Take `C=CCC1C=CC(Oc2ccc(F)cc2C)C(CO)O1` (configuration not stated): the Potency result was “inactive”.
On the same count and under the same terms, the result for `CO/N=C(\C)CCN1CCCCc2nc(C)c(C)cc21` reads 3980 nM (active).
Regarding `C(#CC1C=CC2OC(c3ccccc3)OCC2O1)c1ccccc1` (configuration not stated), the Potency entry was “inactive”.
On the same count and under the same terms, the result for `CC1CCC2C(=O)OC(CO)CN2C1c1ccc(Br)cc1` (configuration not stated) reads “inactive”.
Same read-out and setting: the result for `CC(=O)OC[C@H]1O[C@@H](O/N=C(\C)CCN2CCCc3nc(C)c(C)cc32)[C@H](OC(C)=O)[C@@H](OC(C)=O)[C@H]1OC(C)=O` reads 3160 nM (active).

A further assay deals with Cytochrome P450 2C19 (Homo sapiens) (UniProt P33261). In words: qHTS Assay for Inhibitors and Substrates of Cytochrome P450 2C19 (AID 899). To be noted: recombinant CYP2C19, luciferin-H EGE luminescence; series mostly up to 11.4 µM. In outline: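 Luminescence readout of luciferin formed from 10uM Luciferin-H EGE (KM level) by 5 nM CYP2C19 in 50mM KPO4. 60 min NADPH-driven reaction at 37C after 10 min compound preincubation; data scaled to 57uM ketoconazole inhibition.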
Chain of Cytochrome P450 2C19 (Homo sapiens) (P33261 whole entry, looked up): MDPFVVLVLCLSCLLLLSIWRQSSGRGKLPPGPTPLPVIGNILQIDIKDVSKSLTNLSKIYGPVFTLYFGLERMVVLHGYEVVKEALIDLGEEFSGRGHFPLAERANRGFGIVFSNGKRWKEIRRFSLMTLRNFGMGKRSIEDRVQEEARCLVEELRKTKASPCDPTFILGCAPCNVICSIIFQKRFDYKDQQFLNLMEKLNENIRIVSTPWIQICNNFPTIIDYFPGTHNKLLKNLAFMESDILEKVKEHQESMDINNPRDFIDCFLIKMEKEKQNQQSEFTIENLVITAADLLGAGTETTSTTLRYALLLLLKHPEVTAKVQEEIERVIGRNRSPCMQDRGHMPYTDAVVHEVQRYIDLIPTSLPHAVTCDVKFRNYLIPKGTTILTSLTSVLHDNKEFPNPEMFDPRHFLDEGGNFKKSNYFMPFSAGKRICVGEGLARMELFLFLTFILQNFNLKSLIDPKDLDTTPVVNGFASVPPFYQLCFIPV
Regarding `CCC[C@@H]1C[C@@]1(CCC)C(NC(=O)OCc1ccccc1)c1ccc(-c2ccccc2)cc1` (some centres not stated), the Potency was 1260 nM (active).
Same read-out and setting: the result for `CC(=O)OCC1OC(C#Cc2ccc(Br)cc2)C=CC1OC(C)=O` (configuration not stated) reads “inactive”; that for `CC1CCC2C(=O)N3C(CCC(C)C3c3ccccc3Br)C(=O)N2C1c1ccc(C#CCN(C)C)cc1` (configuration not stated), “inactive”.
The same measure, in the same setting: the result for `COc1ccc(OC2C(O)COC2/C=C/c2ccccc2)cc1` (configuration not stated) reads 2000 nM (active); that for `CC1CCC2C(=O)N3C(CCC(C)[C@H]3c3ccccc3Br)C(=O)N2C1c1ccccc1Br` (some centres not stated), “inactive”.
Regarding `C=CCC1C=CC(Oc2ccc(F)cc2C)C(CO)O1` (configuration not stated), the Potency was 251 nM (active).
The same measure, in the same setting: the result for `C(#CC1C=CC2OC(c3ccccc3)OCC2O1)c1ccccc1` (configuration not stated) reads “inactive”.
Same read-out and setting: the result for `CC1CCC2C(=O)OC(CO)CN2C1c1ccc(Br)cc1` (configuration not stated) reads 158 nM (active).
